HT1080 IDH1KD tx – kills HT-1080 cells with IDH1 knockdown; HT-1080 IDH1 knockdown viability, ATP luminescence, 48 h; Potency, µM (titrated, usually from 46.1 µM), for inactives: at the highest dose activity, negative = toxicity, most hits filed as cytotoxic; 360,000 compounds, 2% hits;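 also: potency is read from the fitted curve at half-maximal effect; 0% = DMSO wells and -100% = cell-free medium wells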
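Assay cells: HT-1080 with IDH1 knockdown, 750 per well, RPMI/5% FBS. Exposure: 48 h at 37 °C following 2 h pre-incubation. Read: CellTiter-Glo luminescence; fitted concentration-response, curve class assigned.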
DT40 TDP1 CPT – DT40-hTDP1 cell growth loss with CPT | chicken DT40 Tdp1-/-;hTDP1 cells + 20 nM CPT, ATP luminescence, 48 h | Potency, µM (highest dose often 46.2 µM), for the others: at the top dose activity change, negative = growth inhibition, hits mostly inhibitors | 420,000 compounds, 12% hits | AID 686979; also: potency is read from the fitted curve at half-maximal effect; nearly all actives have a fitted effect of over 55% in size
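Chicken DT40 Tdp1-/- cells complemented with human TDP1, 400 cells/well, exposed to compounds plus 20 nM camptothecin for at least 48 h at 37 C; viability read as ATP content by CellTiter-Glo luminescence.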
IL1B secr inh – inhibitors of inflammasome signaling (IL-1 beta secretion); THP-1 LPS/ATP IL-1B secretion, AlphaLISA, 16 h; stronger effect = lower value; activity change, % at 57.5 µM; 360,000 compounds, 4.7% hits; AID 743279; in the data active = activity change below about -50%; inconclusive = mostly about -30% to -49%
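Secreted IL-1B measured by AlphaLISA bead assay after 16 h compound exposure of THP-1 cells; compounds (final up to 57.5 uM) added 1 h before LPS (250 ng/mL) and ATP (1.25 mM) stimulation; lower signal means less secretion.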
HT1080NT lethal – kills 2HG-producing HT-1080-NT fibrosarcoma cells; HT-1080-NT fibrosarcoma viability, CellTiter-Glo ATP luminescence, 48 h; Potency, µM (doses to about 46.1 µM), for the others: at the top dose activity, negative = less viability, hits mostly cytotoxic; 360,000 compounds, 1.6% hits; AID 686970;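 also: NT is the 2HG producing partner of a matched IDH1 knockdown line; potency is read from the fitted curve at half-maximal effect; 0% = DMSO-treated cells and -100% = media-only wells without cells; nearly all actives have a fitted effect of over 55% in size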
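750 cells/well, RPMI + 5% FBS; 2 h settle, compound pin-transfer, 48 h at 37 degrees C. CellTiter-Glo 10 min RT, luminescence. Normalized to DMSO and media-only wells.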
TDP1 cell noCPT – qHTS for Inhibitors of human tyrosyl-DNA phosphodiesterase 1 (TDP1): qHTS in cells in absence of CPT. DT40 Tdp1-/- hTDP1 cells, no CPT, ATP luminescence, 48 h. Potency, µM (highest dose often 46.2 µM), for the others: at the highest dose activity change, negative = growth inhibition, most hits filed as inhibitors. 420,000 compounds, 15% hits. AID 686978, 2013; also: potency is read from the fitted curve at half-maximal effect; nearly all actives have a fitted effect of over 55% in size
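Luminescent ATP content (CellTiter-Glo) served as the growth readout. Knockout chicken DT40 cells expressing human TDP1 were exposed to compounds without camptothecin for a minimum 48 hr at 37 °C.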
Starred values were filed as active, the others as inactive; i = inactive; u = inconclusive; x = not tested or not shown. A selection: hits, their analogues and other compounds. The true share with any hit is near 19%. Unless noted, calls follow the shape of the dose curve; as a rule, active = well fitted curve in the direction sought with a large enough effect; inconclusive = small, poorly fitted or top-dose-only effect, or another doubt; inactive = no such curve, though single readings can be large; an effect the other way counts as inactive or inconclusive. Unless noted, % is scaled to controls: 0 for no effect and ±100 for the full control effect.

SMILES | HT1080 IDH1KD tx | DT40 TDP1 CPT | IL1B secr inh | HT1080NT lethal | TDP1 cell noCPT
COc1ccc(N2CC(C(=O)Nc3nnc(SCc4ccccn4)s3)CC2=O)cc1 (centres undefined) | -1% | -3% | -8 | 6% | 3%
CC(/C=N/NC(=O)c1cc(-c2ccccc2)nc2ccccc12)=C\c1ccco1 | u | 2.3µM* | -12 | u | 0.73µM*
C[C@]12c3[nH]c4ccccc4c3CCN1C(=O)C(CC(=O)NCc1ccco1)C[C@@H]2C(=O)N1CCCCC1 (some centres undefined) | -4% | u | -6 | -2% | u
COCCNc1nc(-c2cc(C)n(CCc3ccc(OC)cc3)c2C)cs1 | -13% | 16µM* | -16 | -20% | 18µM*
CC(C)Cn1c(N)c(C(=O)COC(=O)c2cnc(Cl)c(Cl)c2)c(=O)n(C)c1=O | -6% | 18µM* | -25 | -16% | u
O=C(NCCC1=CCCCC1)C1CC(=O)N(Cc2ccccc2)C1 (centres undefined) | 9% | -3% | 7 | 8% | -4%
COc1ccccc1OCc1ccc(C(=O)NCCN(C)C)o1 | 6% | 6% | 28 | 5% | 13%
O=C(NCc1cccnc1)C1CC(c2ccc(F)cc2)=NO1 (centres undefined) | 10% | 6% | 43 | -4% | 9%
Cc1ccc2c(c1)[C@H]1[C@H](CO2)[C@H](c2ccccc2)[C@]2(C)C(=O)N(Cc3ccc(Cl)cc3)CC(=O)N12 | 4% | u | -18 | -16% | 15µM*
Cc1nnc(N2CCC(C(=O)NC3CCCCC3)CC2)c2nn(-c3ccc(Cl)cc3)c(C)c12 | x | -8% | x | x | -6%
C=CC[C@@H](CC(=O)OC(C)(C)C)C(=O)OC[C@H]1CCCN1C(=O)[C@@H](CC=C)CC(=O)NCCO | 19% | -3% | -1 | 13% | -24%
C(=C\c1ccccc1)/CN1CCN(C(c2nnnn2C2CCCC2)C2CC2)CC1 (centres undefined) | -8% | 18µM* | 11 | -10% | 13µM*
CN(C)c1ncc2nc(CCc3ccccc3)c(=O)n(-c3ccccc3)c2n1 | x | -1% | x | x | -8%
O=C(NCC(c1cccnc1)N1CCN(c2ccccc2)CC1)OCc1ccccc1 (centres undefined) | 3% | u | 0 | 11% | u
COC(=O)CC1=NN(c2ccccc2)C(=O)/C1=C\c1ccc(OC)cc1 | 20% | 21µM* | -23 | 15% | u
COc1ccc(N(C)C(=O)c2cn(CC(C)C)c(=O)c3cc(OC)c(OC)cc23)c(OC)c1 | -1% | u | -28 | -4% | -26%
COc1ccc(-c2nc(Cn3c(SCc4cccc(F)c4)nc4ccncc43)c(C)o2)cc1OC | -7% | u | u | -24% | u
COc1ccc(C2C(=O)N(C3CCCCCC3)CC(=O)N2Cc2ccc(C)cc2)cc1 (centres undefined) | x | 23µM* | x | x | 26µM*
Cc1ccc(NC(=O)CN(C)C(=O)COC(=O)c2ccc(NC(=O)CC#N)cc2)cc1 | 5% | 12% | -2 | 4% | 7%
COc1cccc(NC(=O)N(Cc2c[nH]c3ccccc23)C2CCCCCC2)c1 | x | 12µM* | x | x | 9.2µM*
COc1ccc(/C=N/NC(=O)CCn2c3ccccc3c3ccccc32)cc1O | u | 1.5µM* | -6 | 1.4µM* | 1.6µM*
Cc1c(NC(=O)c2ccc(COc3ccc4ccccc4c3)o2)c(=O)n(-c2ccccc2)n1C | 2% | u | -14 | 0% | 23µM*
COC(=O)C(NC(=O)c1ccccc1)c1ccccc1 (centres undefined) | 6% | -15% | 17 | 4% | 3%
CC(C)Cn1c2c(c(O)c(C(=O)Nn3c(Cc4ccccc4)nc4ccccc4c3=O)c1=O)CCCC2 | -4% | 5.2µM* | 23 | -3% | 3.7µM*
Cc1ccc([N+](=O)[O-])cc1N(CC(=O)Nc1ccc(S(=O)(=O)Nc2cccc(C(F)(F)F)c2)cc1)S(C)(=O)=O | u | u | -84* | u | 18µM*
SMILES | HT1080 IDH1KD tx | DT40 TDP1 CPT | IL1B secr inh | HT1080NT lethal | TDP1 cell noCPT
CN(C)S(=O)(=O)c1cc(NC(=O)CNCCN2CCOCC2)ccc1Cl | 11% | -6% | 15 | u | -3%
Cc1cc(C)n2c(Nc3ccc4c(c3)OCCO4)c(C3CC3)nc2n1 | 6% | u | 70 | -1% | 18µM*
CCCc1cc(C(=O)Nc2ccc(C(=O)c3ccc(C)cc3)cc2)n(C)n1 | u | 15µM* | -63* | -28% | u
Cc1nc2ccc(CN(C)c3ccc(C(=O)N[C@@H](CCC(=O)O)C(=O)O)s3)cc2c(=O)[nH]1 | x | 0.0084µM* | x | x | 0.0042µM*
CC1Cc2ccccc2N1S(=O)(=O)c1cccc(C(=O)N2Cc3ccccc3CC2C(N)=O)c1 (centres undefined) | -2% | 16µM* | 18 | -5% | 8.2µM*
O=C(c1ccc(CN2CCc3ccccc3C2)cc1)N1CCCCC1 | -7% | -28% | 8 | -11% | u
Cc1nc2ccccc2c2oc(C(=O)N3CCC(N4CCCCC4)CC3)cc12 | -15% | u | u | -13% | u
Cc1ccc(C(=O)Nc2cccc(-c3cn4ccccc4n3)c2)cc1 | -5% | u | -52* | -24% | u
O=S(=O)(NC1CC1)c1ccc(S(=O)(=O)N(Cc2ccccn2)C2CC2)cc1 | -13% | -28% | 6 | -1% | u
O=C(NC1CCCC1)c1cc(S(=O)(=O)N2CCOCC2)c(Cl)cc1Cl | 8% | -10% | -9 | 7% | -21%
Cc1cc(N2CCN(c3ccccc3)CC2)nc(NCc2ccccc2)n1 | 6% | 21µM* | 20 | 12% | 16µM*
O=C(c1cc(COc2ccc(F)cc2Cl)on1)N1CCC(c2ccncc2)CC1 | u | 6.5µM* | u | -18% | 6.5µM*
NC(=O)SCC(=O)Nc1cccc(Cl)c1 | 8% | u | -62* | 7% | u
C/C(=N\NC(=O)c1ccc(C)cc1C)c1ccc2c(c1)Nc1ccccc1S2 | u | u | 27 | -24% | 16µM*
c1ccc2sc(-c3ccc4c(c3)OCO4)nc2c1 | u | u | 5 | -26% | u
Cc1cc(N2CCCCC2)nc(SCC(=O)c2ccccc2)n1 | -6% | u | -27 | -1% | 12µM*
CCOC(=O)N1CCN(c2nc3ccccn3c(=O)c2C=O)CC1 | 1% | 15µM* | -25 | -1% | u

High-throughput results deposited in PubChem BioAssay by National Center for Advancing Translational Sciences (NCATS).
